High-throughput results (PubChem)
Rows were chosen to be rich in hits. Some 3.1% of all compounds tested hit in one or more screens of this group.
TR SRC2 fluor cs – Total Fluorescence Counterscreen for Inhibitors of the Interaction of Thyroid Hormone Receptor and Steroid Receptor Coregulator 2; TRb/SRC2 Texas Red total fluorescence interference; Potency, µM (doses to about 106 µM), for inactives: at the highest dose fluorescence change, negative = quenching; 280,000 compounds, 0.29% hits; AID 1479, 2009; active = well fitted curve in either direction with a large enough effect; inconclusive = small, poorly fitted or top-dose-only effect
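Human TRβ ligand-binding domain (0.6 uM) and Texas Red SRC2 peptide (20 nM) in Tris buffer with 1 uM T3 and 5% DMSO were incubated with pinned compound for 5 hr at ambient temperature. Total fluorescence was computed as S + 2P (555/632 nm).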
TRb SRC2 PPI – qHTS for Inhibitors of the Interaction of Thyroid Hormone Receptor and Steroid Receptor Coregulator 2 | TRbeta-SRC2 peptide binding, fluorescence polarization; receptor liganded with 1 µM T3 | Potency, µM (highest dose often 106 µM), for inactives: at the top dose activity change, negative = inhibition, hits mostly inhibitors | 280,000 compounds, 0.065% hits;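 also: plate controls were bound peptide for no effect and peptide without receptor for full effect; nearly all actives have a fitted effect of over 50% in size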
Target sequence (P10828 whole entry, looked up): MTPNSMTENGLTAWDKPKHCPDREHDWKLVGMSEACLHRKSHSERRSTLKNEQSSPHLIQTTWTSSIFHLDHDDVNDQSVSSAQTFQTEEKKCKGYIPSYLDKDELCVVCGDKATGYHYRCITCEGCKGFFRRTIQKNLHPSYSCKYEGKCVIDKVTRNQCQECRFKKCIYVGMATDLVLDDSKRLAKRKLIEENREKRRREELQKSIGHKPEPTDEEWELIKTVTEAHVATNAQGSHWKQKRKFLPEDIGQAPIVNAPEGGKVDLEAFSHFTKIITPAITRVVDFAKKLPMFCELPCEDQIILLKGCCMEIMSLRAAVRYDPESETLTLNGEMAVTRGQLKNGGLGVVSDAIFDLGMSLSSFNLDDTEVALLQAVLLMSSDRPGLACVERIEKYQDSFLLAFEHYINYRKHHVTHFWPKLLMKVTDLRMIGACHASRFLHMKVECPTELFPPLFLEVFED
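Decrease in fluorescence polarization of 20 nM Texas Red SRC2 coactivator peptide flagged inhibition of its binding to 0.6 uM TRb LBD; 1 uM T3 included, incubation 5 hr, ex 555/em 632 nm.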
Tau fluor counter – Counterscreen qHTS for Inhibitors of Tau Fibril Formation, Fluorescence Polarization. tau K18 P301L Alexa594 fluorescence, heparin fibrillization. 280,000 compounds, 0.93% hits. Potency, µM (series often up to 57.7 µM), without a hit: at the top dose activity change, negative = decrease; also: nearly all actives have a fitted effect of over 55% in size
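Human tau K18 P301L (15 uM unlabeled, 0.24 uM Alexa 594-labeled) in 100 mM sodium acetate pH 7 with 20 uM heparin, 6 hr at 37 C. ThT 30 uM added, 1 hr ambient; Alexa 594 FP and total fluorescence read at 555/632 nm.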
Tau ThT inhib – qHTS for Inhibitors of Tau Fibril Formation, Thioflavin T Binding; recombinant tau K18 P301L (four-repeat tau fragment), heparin-induced fibrillization, ThT fluorescence; Potency, µM (highest dose often 57.4 µM), for the others: at the top dose activity, negative = inhibition, most hits filed as inhibitors; 270,000 compounds, 2.1% hits; AID 1460, 2008; also: nearly all actives have a fitted effect of over 55% in size
Target sequence (P10636 561-689 P618L limits assumed): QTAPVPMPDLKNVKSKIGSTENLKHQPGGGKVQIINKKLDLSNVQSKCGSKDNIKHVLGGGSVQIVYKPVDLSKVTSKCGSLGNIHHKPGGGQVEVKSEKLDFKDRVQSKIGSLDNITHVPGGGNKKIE
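Heparin-induced (20 uM) aggregation of recombinant human K18 P301L tau, 15 uM unlabeled with 0.24 uM labeled, pH 7 acetate buffer, 6 hr at 37 C with compound. Fibrils quantified by 30 uM ThT fluorescence after 1 hr ambient incubation.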
Tau FP inhib – qHTS for Inhibitors of Tau Fibril Formation, Fluorescence Polarization | Microtubule-associated protein tau (Homo sapiens), P10636 | K18 P301L tau heparin fibrillization, Alexa594 FP, 6 h | Potency, µM (doses to about 57.7 µM), without a hit: at the highest dose activity, negative = inhibition, most hits filed as inhibitors | 280,000 compounds, 0.39% hits | AID 1468, 2008; also: nearly all actives have a fitted effect of over 55% in size
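Read-out: fluorescence polarization of Alexa 594-labeled tau (0.24 uM), 555 nm excitation, 632 nm emission. Mixtures held 15 uM unlabeled K18 P301L, compound and 20 uM heparin, pH 7 acetate buffer, incubated 6 hr at 37 C.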
* hit, by the source's call; ? = inconclusive; . = no result given; [ ] = remark or other dose. Unless noted, calls follow the shape of the dose curve; as a rule, active = well fitted curve in the direction sought with a large enough effect; inconclusive = small, poorly fitted or top-dose-only effect, or another doubt; inactive = no such curve, though single readings can be large; an effect the other way counts as inactive or inconclusive. Unless noted, % is scaled to controls: 0 for no effect and ±100 for the full control effect; potency is read from the fitted curve at half-maximal effect.

SMILES | TR SRC2 fluor cs | TRb SRC2 PPI | Tau fluor counter | Tau ThT inhib | Tau FP inhib
CCOC(=O)c1ccc(NC(=O)Nc2ccc3c4c(cccc24)C(=O)N3CC)cc1 | 1% | -9% | 3.2µM*[quencher] | ? | -13%
O=Nc1c(-c2c(O)[nH]c3cc(Br)ccc23)[nH]c2ccccc12 | -4% | 8% | 8.9µM*[quencher] | 2.2µM* | ?
Nc1nc2ccc(S(=O)(=O)N3CCCCC3)cc2s1 | -1% | 6% | -23% | 32µM* | ?
C/C(=N\Nc1ccc([N+](=O)[O-])cc1)c1ccc(O)cc1 | -9% | -4% | ? | 3.2µM* | 13%
Cc1nc(N2CCC(C)CC2)c2nnn(Cc3ccccc3)c2n1 | -5% | -2% | 6% | 9% | 3%
O=C(Nc1ccc(F)cc1)Nc1csc2c1CCCC2 | -1% | 4% | 7.1µM*[quencher] | ? | -16%
O=C1NC(=O)c2cc(Nc3ccc(F)cc3)c(Nc3ccc(F)cc3)cc21 | 2% | 2% | 14µM*[quencher] | 13µM* | -5%
O=C1c2ccccc2C(=O)c2cc(S(=O)(=O)Nc3ccccc3)ccc21 | -4% | 4% | 14µM*[quencher] | 22µM* | ?
Nc1nnc(-c2ccco2)s1 | -1% | -13% | -9% | -6% | -1%
Cc1c(N2C(=O)CSC2c2ccc(F)cc2)c(=O)n(-c2ccccc2)n1C (stereo unspecified) | -6% | -1% | 0% | -13% | 2%
O=C1C(Nc2ccccc2)=C/C(=N/S(=O)(=O)c2cccs2)c2ccccc21 | -5% | -19% | 8.9µM*[quencher] | 3.5µM* | ?
COc1cc(C(=O)NCCc2sc(-c3ccc(C)cc3)nc2C)cc(OC)c1OC | -6% | -1% | -19% | ? | -2%
CCN(CC)c1ccc(NC(=O)c2sc3nc4c(cc3c2N)CN(C)CC4)cc1 | 6% | -4% | ? | 1.3µM* | ?
COCCn1nnnc1C(C(C)C)N1CCSCC1 (stereo unspecified) | 1% | 5% | -5% | -3% | 2%
O=[N+]([O-])c1ccc(-c2nc(-c3ccc(F)cc3)c(-c3ccncc3)[nH]2)cc1 | ? | 0% | 20µM*[quencher] | 14µM* | ?
[O-]/[N+](=C/c1ccc(F)cc1)c1ccc(Cl)cc1 | -1% | -1% | -24% | 32µM* | ?
NC(C(=O)O)c1cc(O)cc(O)c1 (stereo unspecified) | -2% | 3% | -4% | 5% | 8%
CN1CCc2nc3sc(C(=O)NCc4ccccc4)c(N)c3cc2C1 | -4% | -3% | ? | 14µM* | -12%
CCn1c(C(=O)NCc2cccnc2)cc2sc(Cl)cc21 | 0% | -5% | -4% | 0% | -3%
COc1ccc(NC(=O)Nc2cccc([N+](=O)[O-])c2)cc1Cl | -8% | 21% | 14µM*[quencher] | 16µM* | ?
Cc1ccc2c(c1)C=CC(C)(C)S2=O (stereo unspecified) | -1% | -5% | 2% | 0% | -3%
COc1ccccc1N1CCN(C2=CC(=O)CCC2)CC1 | 1% | 5% | -8% | ? | -16%
COCCN=C1NN=C(c2ccc(NC(C)=O)cc2)CS1 | 2% | 0% | -27% | 28µM* | ?
COc1ccc(NC(=O)Cn2c(=O)n(Cc3ccco3)c(=O)c3oc4ccccc4c32)cc1Cl | -1% | 0% | ? | 19% | ?
NC(=O)c1cc(N)ccc1N1CCCC1 | 45µM*[fluorescent] | 40µM* | -20% | ? | ?
SMILES | TR SRC2 fluor cs | TRb SRC2 PPI | Tau fluor counter | Tau ThT inhib | Tau FP inhib
COc1ccc(-c2[nH]c(-c3ccc(F)cc3)nc2SCC(=O)Nc2ccc(OC)c(OC)c2)cc1 | -3% | 7% | 14µM*[quencher] | ? | 14%
Nc1ncc(S(=O)(=O)N2CCN(c3ccccc3)CC2)cn1 | 0.0056µM*[quencher] | -19% | 6% | 5% | 1%
Cc1cc(C)cc(NC(=O)CCc2nnc3n(C)c(=O)c4sccc4n23)c1 | -3% | 6% | -7% | 1% | 1%
COc1ccc(Cl)cc1C(Nc1cccnc1)c1ccc2cccnc2c1O (stereo unspecified) | -3% | 2% | -21% | 28µM* | ?
COc1ccccc1N1CCN(c2ncnc3nc[nH]c23)CC1 | -2% | -5% | -6% | -13% | 3%
O=[N+]([O-])c1cccc(/C=N\N2CCN(c3ccc(Cl)cc3)CC2)c1 | -3% | 0% | -12% | ? | 4%
Cc1ccc(Nc2c(-c3c[nH]c4ccccc34)nc3cc(C)ccn23)cc1 | -14% | 3% | 11µM*[quencher] | ? | 3%
CC(=O)Nc1ccc2cc3ccc(NC(C)=O)cc3nc2c1 | -11% | -4% | ? | 7.9µM* | 0%
CCOc1cc(/C=C/c2ccc3cccc([N+](=O)[O-])c3n2)ccc1O | -5% | 3% | ? | 14µM* | 8%
CCOc1ccc2[nH]c(=O)c(CN(Cc3ccco3)C(CC)c3nnnn3Cc3ccccc3)cc2c1 (stereo unspecified) | 0% | -6% | -12% | 25µM* | ?
CCc1cccc(C)c1Nc1c(-c2cccc(O)c2)nc2sccn12 | ? | -12% | 18µM*[quencher] | ? | 15%
Cc1[nH]c2ccccc2c1/C=N/NC(N)=S | -2% | 1% | -18% | ? | -2%
Cc1ccc(Nc2nnc(-c3cc4c(ccc5ccccc54)oc3=O)s2)cc1 | 0.032µM*[quencher] | ? | -7% | ? | 7%
O=C1CCC/C1=C/Nc1ccc(Cl)cc1 | -2% | 4% | -12% | -13% | 10%
O=c1oc2ccccc2cc1-c1nc2ccccc2o1 | -7% | 8% | -7% | ? | 2%
O=C(c1ccc(CS(=O)(=O)c2c(Cl)cccc2Cl)o1)N1CCCC1 | -7% | 2% | -13% | -8% | 3%
O=c1[nH]c(=O)n(Cc2ccccc2)c2nc(-c3ccco3)cc(C(F)(F)F)c12 | 1% | 5% | -5% | -15% | 3%
O=c1[nH]c(CN2CCN(S(=O)(=O)c3ccccc3C(F)(F)F)CC2)nc2sc3c(c12)CCCC3 | -2% | -13% | -26% | ? | 9%
N#Cc1cnn2c3c(cnc12)C(=O)N1CCc2ccccc2C1C3 (stereo unspecified) | 5% | -14% | -10% | -16% | -10%
CC(C)CC(C)(O)C#CC(C)(O)CC(C)C (stereo unspecified) | -2%[201 µM] | 2%[201 µM] | . | . | .
